Screens (PubChem BioAssay)
Sm TGR block: blocks Schistosoma mansoni thioredoxin glutathione reductase | Potency, µM (top dose mostly 114 µM), usual class: inhibitors | 3% of 360,000 active | purified TGR, DTNB reduction, TNB absorbance 405 nm; further: nearly all actives have a fitted effect of over 60% in size
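First, TGR (20 nM dispensed) and NADPH were mixed with compound. Second, a 15 min room-temperature incubation followed. Third, further NADPH and then DTNB were added to start the reaction. Finally, TNB absorbance was monitored kinetically.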
Tb PYK inh: blocks Trypanosoma brucei pyruvate kinase; Q57TT1; TbPYK enzyme, Kinase-Glo Plus ATP luminescence, 45 min; Potency, µM (top dose mostly 76.8 µM), hits mostly inhibitors; 0.12% of 410,000 active; AID 624173; further: nearly all actives have a fitted effect of over 50% in size
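Readout: single end-point luminescence (Kinase-Glo Plus, 10 min). Reaction conditions were TbPYK/substrate plus 130 uM ADP, 45 min at RT, pH 7.2 TEA buffer. No-enzyme wells served as controls, and data were normalized before concentration-response fitting.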
RE007 growth inh: less growth of the S. pombe RE007 Vpr strain; 0.21% of 360,000 active; S. pombe RE007 Vpr strain, BacTiter-Glo ATP luminescence, 24 h; Potency, µM (top dose mostly 92.2 µM), usual class: inhibitors; AID 651644; active means well fitted falling curve with a large enough effect; inconclusive means small, poorly fitted or top-dose-only effect; inactive means no such curve, though single readings can be large or run the other way; further: nearly all actives have a fitted effect of over 50% in size
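Fission yeast RE007 carrying one integrated HIV-1 vpr copy, seeded at OD 0.01 in PMG+AL medium with 23 nL pinned compound. Grown 24 h at 30 degrees; viability read by BacTiter-Glo luminescence after 5 min.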
FBPA Giardia inh: inhibitors of Giardia lamblia fructose-1,6-bisphosphate aldolase | A8B2U2 | purified Giardia FBPA | Potency, µM (highest dose often 59.6 µM), hits mostly inhibitors | 0.71% of 290,000 active; further: nearly all actives have a fitted effect of over 55% in size
Target sequence (A8B2U2 whole entry, looked up): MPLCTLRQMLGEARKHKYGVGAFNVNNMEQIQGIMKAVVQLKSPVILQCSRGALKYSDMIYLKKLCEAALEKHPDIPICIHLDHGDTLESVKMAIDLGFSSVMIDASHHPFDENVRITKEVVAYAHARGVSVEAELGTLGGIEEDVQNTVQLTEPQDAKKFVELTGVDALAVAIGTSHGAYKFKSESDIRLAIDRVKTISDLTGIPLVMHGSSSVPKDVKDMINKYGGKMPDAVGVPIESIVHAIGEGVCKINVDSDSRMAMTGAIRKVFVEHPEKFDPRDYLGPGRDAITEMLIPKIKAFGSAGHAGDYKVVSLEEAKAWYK
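40 nM FBPA preincubated 10 min at RT with compound (up to 57.5 uM final), then substrate plus GAPDH/TPI/NAD/arsenate coupling and diaphorase/resazurin added. Fluorescence read after 20 min at RT, 525/598 nm.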
HCMV inh: human cytomegalovirus inhibition. AID 1259415. activity change, negative = inhibition, % at 57.5 µM. HFF cells, HCMV-luciferase reporter, 72 h; hits give low values. 4.5% of 410,000 active; in the data active means activity change below about -60%; inconclusive means no clear call, values can overlap the other calls; inactive means above about -39%
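After 16 h attachment at 37C, HFF cells received test compound and HCMV-luciferase (1 PFU/cell); reporter luminescence read 72 h later, data normalized against buffer-only and known inhibitor Salinomycin.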
FMDV antiviral: blocks foot and mouth disease virus. FMDV antiviral cell-based qHTS. Potency, µM (titrated, usually from 57.9 µM), hits mostly inhibitors. 1.2% of 410,000 active; calls by dose curve; tested in HEK293T cells; further: read-out not given here; nearly all actives have a fitted effect of over 45% in size
Hits are given with their value; i = inactive; ? = inconclusive; nt = no result shown. Shown are actives, neighbours in structure and some others; about 7.7% of the full set was active somewhere. Unless noted, the call rests on the fitted dose curve; in most records, active means well fitted curve in the direction sought with a large enough effect; inconclusive means small, poorly fitted or top-dose-only effect, or another doubt; inactive means no such curve, though single readings can be large; an effect the other way counts as inactive or inconclusive.

SMILES	Sm TGR block	Tb PYK inh	RE007 growth inh	FBPA Giardia inh	HCMV inh	FMDV antiviral
N=C(N)SCCN=C(N)N	nt	nt	nt	i	nt	i
Cc1ccc(C)c(NC(=O)Cn2c(=O)n(Cc3ccc4c(c3)OCO4)c(=O)c3ccccc32)c1	i	i	nt	nt	i	i
O=C(O)CCc1ccc(-c2cccs2)n1-c1ccc(C(=O)O)cc1	7.9µM	i	i	i	i	i
CC[N+]1(C)C2CCC1CC(OC(=O)[C@H]1CCC(C(=O)OC3CC4CCC(C3)[N+]4(C)CC)(c3ccccc3)c3ccccc31)C2 (stereo not given in full)	nt	nt	nt	nt	nt	i
CCCS(=O)(=O)c1snnc1C	i	i	i	i	-72	i
C#CCOCCOCCOCCNc1nc(N2CCN(C(=O)CCCCCCCCCCNC(=O)[C@H](CCCCN)n3cc(CCO)nn3)CC2)nc(N2CCN(C(=O)CCCCCCCCCCNC(=O)[C@H](CCCN=C(N)N)n3cc(C[C@@H](C)CC)nn3)CC2)n1	i	i	i	nt	nt	?
CC(C)c1nn2c(=O)cc(COC(=O)c3ccc(NC(=O)C4CCCCC4)cc3)nc2s1	i	i	nt	nt	i	i
OCCNCc1c(OCc2ccc(Cl)cc2)ccc2ccccc12	i	i	i	i	-79	i
O=C(Nc1nc2ccc(F)cc2s1)C1CCN(S(=O)(=O)c2cc([N+](=O)[O-])ccc2Cl)CC1	?	i	i	i	i	20µM
COc1ccccc1NS(=O)(=O)c1ccc(C)c(NC(=O)c2ccc(S(=O)(=O)N3CCCCCC3)cc2)c1	i	i	i	i	-69	i
Cc1ccc(S(=O)(=O)CCc2nnc(N)s2)cc1C	i	i	i	i	i	nt
CC(CNc1nc2ccccc2c2nc(-c3ccccc3)nn12)c1ccccc1 (stereo not given)	i	i	nt	nt	-93.8	?
CCOC(=O)N1CCC(NC(=O)c2ccc3c(c2)N=C(CC)c2cc(C)ccc2S3)CC1	i	i	i	i	i	?
COc1ccc(OC)c(-c2nnc3n2N=C(c2ccc(OC)c(OC)c2)CS3)c1	i	i	nt	i	-67	i
COc1ccccc1CN(Cc1cc2cc3c(cc2[nH]c1=O)OCCO3)Cc1nnnn1Cc1ccco1	?	?	i	i	i	i
O=C(CSc1nc2c([nH]c3ccccc32)c(=O)n1-c1ccc(F)cc1)N1CCc2ccccc21	i	i	nt	nt	i	i
C=C1C(=O)OC2C1CCC(C)C1C=CC(=O)C12C (stereo not given)	nt	i	i	nt	-97	?
CCOc1ccccc1Nc1nc(-c2cccc(Cl)c2)c2c(n1)-c1ccccc1OC2	?	i	nt	nt	i	i
CCC1CN(C(=O)N2CCC(C(=O)NCCC3=CCCCC3)CC2)c2ccccc2O1 (stereo not given)	i	i	nt	nt	?	i
Cn1c(=O)n(C)c2cc(CNCc3ccccc3Cl)ccc21	i	i	nt	nt	i	i
Cc1cc(C)cc(N2C(=O)CC(Sc3nnnn3-c3ccccc3)C2=O)c1 (stereo not given)	5.01µM	i	i	nt	i	?
CCn1c(SCC(=O)N/N=C/c2c[nH]c3ccccc23)nnc1-c1ccc(C(C)(C)C)cc1	i	i	i	i	-75	?
O=C(CCCn1c(=O)[nH]c2ccccc2c1=O)NCc1ccccc1Cl	i	i	nt	nt	i	i
O=c1sc2ccccc2c(N2CCCCC2)c1[N+](=O)[O-]	i	i	i	i	i	i
Cc1ccc(/C(O)=C2/C(=O)C(=O)N(CCN3CCOCC3)C2c2cccnc2)cc1 (stereo not given)	i	i	i	i	i	i
SMILES	Sm TGR block	Tb PYK inh	RE007 growth inh	FBPA Giardia inh	HCMV inh	FMDV antiviral
Cc1cc(C)cc(NC(=O)C(NS(=O)(=O)c2cccc3nsnc23)c2ccccc2)c1 (stereo not given)	i	i	nt	nt	i	?
CCC(NC(=O)C1(C)CC1(Br)Br)c1ccc(C)cc1 (stereo not given)	i	i	i	i	-72.2	i
CCOC(=O)c1ccc(N=c2sc(C(=O)OC)cc(=O)n2CCCN2CCOCC2)cc1	i	i	i	i	i	16µM
CCCCc1ccc(NC(=O)COc2cccc3c(=O)n(C)ccc23)cc1	i	i	nt	nt	i	?
CCC(=O)NC(c1cccs1)c1cc([N+](=O)[O-])c2cccnc2c1OC (stereo not given)	39.8µM	i	nt	nt	-86.5	i
Cc1ccc(CNC(=O)CN(c2ccc(Cl)cc2Cl)S(=O)(=O)c2ccccc2)cc1	i	i	nt	nt	i	i
O=C(Nc1cccc2ccccc12)c1ccc([N+](=O)[O-])s1	i	i	i	i	-98	i
CC(=O)OCC1OC(n2cnc3c(Cl)nc(Cl)nc32)C(OC(C)=O)C1OC(C)=O (stereo not given)	nt	nt	nt	i	nt	i
C/C(=C\c1cccc(Cl)c1Cl)C(=O)c1c(C)cc(C)[nH]c1=O	i	i	i	i	i	i
COc1cc(NC(=O)Cn2nc3c(cc2=O)CC(C)CC3)cc(OC)c1OC (stereo not given)	i	i	nt	nt	i	i
N#Cc1ccc(N2C(=O)[C@@H]3C(C(=O)c4ccc5ccccc5n4)=NN[C@@H]3C2=O)cc1	50µM	i	i	i	i	i
CN(C)c1ncnc2ccc(-c3cccc(NS(C)(=O)=O)c3)cc12	nt	nt	nt	i	nt	i
CC[C@@H](C)[C@H](CN[C@H](CNC)C(C)C)NC[C@@H](C)c1ccc(CC(C)C)cc1	i	i	i	i	-78.1	?
O=C(CNc1ccc(Br)cc1)c1ccc(O)cc1	i	i	i	i	i	i
Cc1cc2ccccn2c1C(=O)c1ccc([N+](=O)[O-])o1	?	i	i	i	-66	?
COc1ccccc1CNc1nc(NCc2ccc(C(C)C)cc2)c2sccc2n1	nt	i	i	nt	?	?
CC(=O)Nc1ccc(S(=O)(=O)Nc2ccc3nc(C)sc3c2)cc1	nt	i	i	nt	-75.5	i
COc1ccccc1C(=O)Nc1ccccc1C(=O)OCc1cc(=O)n2ccsc2n1	i	i	nt	nt	i	i
Cn1nnnc1Sc1c(Cl)cccc1[N+](=O)[O-]	i	i	i	i	-91	i
COCCCn1c(SCC(=O)NCc2ccco2)nc2sc3c(c2c1=O)CCC3	39.8µM	i	i	i	i	i
CCN(CC)CCOC(=O)c1ccc(NC(=O)c2nn(C)c3c2COc2ccccc2-3)cc1	i	i	nt	nt	-87	i
COc1ccccc1NC(=O)c1cc2c(=O)oc3ccc(C)cc3c2s1	i	i	nt	nt	i	i
COc1ccc(C)cc1NC(=O)c1cn(C)c(=O)c2cc(OC)c(OC)cc12	i	i	nt	nt	i	i
